# Measurements taken from the antibiotic and cytotoxicity screens of Wong et al. (2023).
# Hit rate of the full screen: of about 39,000 compounds, about 3,300 (8.5%) were called active. For the sample, actives were picked, then their nearest neighbours and some compounds at random.
# Tested on: HepG2
# Experiment: cytotoxicity call (relative viability < 0.9)
# Conditions: 10 µM
row,Structure (SMILES),cytotoxicity call
1,Cc1noc(C)c1S(=O)(=O)Nc1ccc2c(c1)C(=O)N([C@@H](C)CO)C[C@@H](C)[C@@H](CN(C)C(=O)Nc1cccc3ccccc13)OCCCC[C@H](C)O2,inactive
2,CN1CCN(C(=O)C[C@@H]2CC[C@H]3[C@@H](COC[C@@H](O)CN3S(=O)(=O)c3cccc(Cl)c3)O2)CC1,inactive
3,COC(=O)c1cn(CC(N)=O)c2ccccc12,inactive
4,C[C@H]1CCCCO[C@H](CN(C)C(=O)Nc2ccc3c(c2)OCO3)[C@@H](C)CN([C@@H](C)CO)C(=O)c2cc(NC(=O)Nc3cccc4ccccc34)ccc2O1,inactive
5,C[N+](C)(C)CCCCNC(=O)[C@@H]1C[C@@H]2C(=O)N3CCC[C@H]3C(=O)N2[C@@H]1c1cccc(OCCO)c1,inactive
6,CC(C)NC(=O)N[C@@H]1CC[C@@H](CCN)O[C@@H]1CO,inactive
7,Cc1ccc(S(=O)(=O)Nc2ccc3c(c2)C(=O)N([C@@H](C)CO)C[C@H](C)[C@H](CN(C)CC2CCCCC2)OCCCC[C@H](C)O3)cc1,inactive
8,Cc1ccc(S(=O)(=O)Nc2ccc3c(c2)C(=O)N([C@@H](C)CO)C[C@@H](C)[C@@H](CN(C)S(=O)(=O)c2ccc(Cl)cc2)OCCCC[C@H](C)O3)cc1,inactive
9,C[C@H](O)C#Cc1ccc2c(c1)O[C@@H](CN(C)C(=O)C1CCCCC1)[C@H](C)CN([C@H](C)CO)S2(=O)=O,inactive
10,C[C@@H]1CN([C@H](C)CO)S(=O)(=O)c2ccc(C#Cc3ccncc3)cc2O[C@H]1CN(C)C(=O)Nc1ccc2c(c1)OCO2,inactive
11,COc1ccc(S(=O)(=O)N(C)C[C@H]2Oc3ccc(NC(=O)CCCN(C)C)cc3C(=O)N([C@H](C)CO)C[C@@H]2C)cc1,inactive
12,C[C@H]1CCCCO[C@H](CN(C)S(=O)(=O)c2ccc(Cl)cc2)[C@@H](C)CN([C@@H](C)CO)C(=O)c2cc(NC(=O)Nc3ccc(F)cc3)ccc2O1,inactive
13,CC(=O)N(O)CCCCCNC(=O)CCC(=O)N(O)CCCCCNC(=O)CCC(=O)N(O)CCCCCN.CS(=O)(=O)O,active
14,O=C(CN1CCOCC1)NCC[C@H]1CC[C@H](NC(=O)c2ccc3c(c2)OCO3)[C@H](CO)O1,inactive
15,CC(C)NC(=O)Nc1ccc2c(c1)CC(=O)N([C@H](C)CO)C[C@@H](C)[C@H](CN(C)Cc1ccc(-c3ccccc3)cc1)O2,inactive
16,C[C@@H]1CN([C@H](C)CO)C(=O)c2cc(NC(=O)NC3CCCCC3)ccc2O[C@@H](C)CCCCO[C@@H]1CN(C)Cc1ccc(C(F)(F)F)cc1,inactive
17,C[C@H]1CN([C@@H](C)CO)C(=O)c2cc(NC(=O)Nc3ccc(C(F)(F)F)cc3)ccc2O[C@H]1CN(C)Cc1ccc(Cl)c(Cl)c1,active
18,C=CC[C@@H](CC(=O)N(CCO)Cc1ccccc1)C(=O)N[C@H](COC(=O)[C@@H](CC=C)CC(=O)OC(C)(C)C)Cc1c[nH]c2ccccc12,inactive
19,Cc1ccc(S(=O)(=O)Nc2ccc3c(c2)C(=O)N([C@H](C)CO)C[C@H](C)[C@H](CN(C)Cc2ccc(-c4ccccc4)cc2)O3)cc1,active
20,CCS(=O)(=O)Nc1ccc2c(c1)C(=O)N(C)C[C@H](OC)[C@H](C)CN(CCC(F)(F)F)[C@@H](C)CO2,inactive
21,Cc1c(C)n2c3c(=O)[nH]c(=O)n(C)c3nc2n1C,inactive
22,C[C@H]1CCCCO[C@H](CN(C)CC2CC2)[C@@H](C)CN([C@@H](C)CO)C(=O)c2cc(NC(=O)CCC(F)(F)F)ccc2O1,inactive

row,Structure (SMILES),cytotoxicity call
1,C[C@H]1CCCCO[C@@H](CN(C)C)[C@@H](C)CN([C@@H](C)CO)C(=O)c2cc(NC(=O)CCCN(C)C)ccc2O1,inactive
2,C[C@@H]1CN([C@H](C)CO)C(=O)Cc2cc(NC(=O)Cn3cnnn3)ccc2O[C@H]1CN(C)C(=O)NC1CCCCC1,inactive
3,C[C@@H]1CCCCO[C@@H](CN(C)Cc2ccccc2)[C@@H](C)CN([C@H](C)CO)C(=O)c2cc(NC(=O)Nc3cccc4ccccc34)ccc2O1,inactive
4,C[C@H]1CN([C@@H](C)CO)C(=O)c2cc(NC(=O)C3CCCCC3)ccc2O[C@H]1CN(C)Cc1ccc(-c2ccccc2)cc1,active
5,Cn1ncc2c(NN3C(=O)CCC3=O)ncnc21,inactive
6,COC(=O)[C@@]12CC[C@@H](C)[C@@H](C)[C@@H]1C1=CC[C@H]3[C@@]4(C)CC[C@@H](OC(C)=O)C(C)(C)[C@@H]4CC[C@@]3(C)[C@@]1(C)CC2,inactive
7,O=C(C[C@@H]1CC[C@@H]2[C@H](COC[C@@H](O)CN2C(=O)Nc2ccc(Cl)cc2)O1)NC1Cc2ccccc2C1,active
8,CNC(C)C1CCC(N)C(OC2C(N)CC(N)C(OC3OCC(C)(O)C(NC)C3O)C2O)O1.O=S(=O)(O)O (stereo not drawn),active
9,Cc1ccc2nc(SCc3ccc4ccccc4c3)[nH]c2c1,active
10,CC(C)NC(=O)N(C)C[C@H]1OCCCC[C@@H](C)Oc2ccc(NS(C)(=O)=O)cc2C(=O)N([C@@H](C)CO)C[C@H]1C,inactive
11,NC(=O)CCCCC(N)=O,inactive
12,C[C@@H]1CN([C@H](C)CO)C(=O)Cc2cc(NC(=O)CCC(F)(F)F)ccc2O[C@@H]1CN(C)S(=O)(=O)c1ccccc1,inactive
13,Cc1ccc(S(=O)(=O)N(C)C[C@H]2Oc3c(NC(=O)C4CCOCC4)cccc3C(=O)N([C@H](C)CO)C[C@H]2C)cc1,inactive
14,C/C=C/C[C@@H](C)[C@@H](O)[C@H]1C(=O)N[C@@H](CC)C(=O)N(C)CC(=O)N(C)[C@@H]([C@@H](C)CC)C(=O)N[C@@H](C(C)C)C(=O)N(C)[C@@H](CC(C)C)C(=O)N[C@@H](C)C(=O)N[C@H](C)C(=O)N(C)[C@@H](CC(C)C)C(=O)N(C)[C@@H](CC(C)C)C(=O)N(C)[C@@H](C(C)C)C(=O)N1C,inactive
15,CNC[C@@H]1OCCCC[C@H](C)Oc2ccc(NC(=O)Nc3ccc(C(F)(F)F)cc3)cc2C(=O)N([C@@H](C)CO)C[C@H]1C,inactive
16,CO[C@@H](CCO)[C@@H](O)c1ccc(O)c(F)c1,inactive
17,COC(=O)C1=C(C)NC(C)=C(C(=O)OC)C1,inactive
18,O=C(C[C@@H]1CC[C@H]2[C@@H](COC[C@H](O)CN2C(=O)Nc2cccc(Cl)c2)O1)NCc1ccccc1F,inactive
19,C=C[C@](C)(O)CC/C=C(\C)C(=O)O[C@@H]1[C@@H](O[C@@](C)(C=C)CC/C=C(\C)C(=O)O[C@H]2C[C@@]3(C(=O)O[C@H]4OC[C@@H](O[C@H]5O[C@@H](CO)[C@@H](O)[C@@H](O[C@H]6O[C@@H](CO)[C@@H](O[C@H]7O[C@@H](CO)[C@@H](O)[C@@H](O)[C@@H]7O)[C@@H](O)[C@@H]6O)[C@@H]5O)[C@@H](O)[C@@H]4O)[C@@H](O)C[C@@]4(C)C(=CC[C@H]5[C@@]6(C)CC[C@@H](O[C@H]7O[C@@H](CO)[C@@H](O[C@H]8O[C@@H](CO)[C@@H](O)[C@@H](O[C@H]9OC[C@@H](O)[C@@H](O)[C@@H]9O)[C@@H]8O)[C@@H](O)[C@@H]7O)C(C)(C)[C@@H]6CC[C@@]54C)[C@@H]3CC2(C)C)OC[C@@H](O)[C@H]1O,active
20,CCC(=O)n1ccc(C(=O)N2CCOCC2)n1,inactive
21,NCc1cnc2ccccc2c1,inactive
